Where “and” joins values, the source holds several entries; their conditions need not be identical. Equal values may be shown once. Records with an inconclusive call do not appear. Values without a mark were called inactive. Calls of active or inactive are those of the source. Calls come from the whole dose curve; as a rule, active = well fitted activation curve with a large enough effect; inconclusive = small, poorly fitted or top-dose-only effect; inactive = no such curve, though single readings can be large or run the other way.
What follows are compounds tested against Cellular tumor antigen p53 (Homo sapiens) (UniProt P04637) (assay: Primary qHTS for small molecule compounds that upregulate eGFP-tagged delta133p53alpha (in N-terminal) cells. (AID 2060322; note: nearly all actives have a fitted effect of over 75% in size;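 for activation: series mostly up to about 56 µM; 0% = DMSO vehicle and 100% = reference activator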)). Details: NCI-H358 eGFP-delta133p53alpha fluorescence, 24 h; activation: stronger effect = higher value.
Sequence of Cellular tumor antigen p53 (Homo sapiens) (P04637 whole entry, looked up): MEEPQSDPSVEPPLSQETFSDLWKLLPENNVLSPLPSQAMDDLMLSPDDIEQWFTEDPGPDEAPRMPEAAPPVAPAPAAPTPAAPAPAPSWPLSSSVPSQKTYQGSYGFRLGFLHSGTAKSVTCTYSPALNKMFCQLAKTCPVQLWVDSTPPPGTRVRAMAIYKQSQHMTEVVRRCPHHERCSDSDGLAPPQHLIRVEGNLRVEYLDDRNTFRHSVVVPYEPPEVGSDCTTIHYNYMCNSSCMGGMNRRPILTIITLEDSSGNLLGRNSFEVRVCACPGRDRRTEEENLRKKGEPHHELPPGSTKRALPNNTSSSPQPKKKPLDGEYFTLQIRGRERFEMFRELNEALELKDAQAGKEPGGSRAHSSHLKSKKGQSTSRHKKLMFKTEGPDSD
Procedure, shortened: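 NCI-H358 cells pre-induced 24 h with 10 ng/ml doxycycline to express N-terminal eGFP-delta133p53alpha, then dosed 24 h at 37C without doxycycline; fixed, Hoechst-stained, GFP intensity by laser scanning cytometry, normalized to DMSO (0%) and 57.5 uM 5-azacytidine (100%).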
With `CCC(=O)NC[C@H](Cc1ccc(OCCc2nc(-c3ccccc3)oc2C)cc1)NC(C)=CC(=O)c1ccc(C(F)(F)F)cc1` the activation was 17.2%. `c1ccc(CC2=NCCN2)cc1` gave an activation of -3.95%. `O=C1OC(OC(=O)c2cccnc2Nc2cccc(C(F)(F)F)c2)c2ccccc21` (stereo not given) showed an activation of -25.4%. In the case of `CC1(C)S[C@@H]2[C@H](NC(=O)[C@H](N)c3ccccc3)C(=O)N2[C@H]1C(=O)O`, the activation is reported as -15.3%. Work on `CN(C)CCOC(c1ccc(Cl)cc1)c1ccccn1` (stereo not given) yielded an activation of 15.3%. `Nc1ccccc1N` was tested, and the Potency was 17.8 µM (active). In the case of `COc1cnc(NS(=O)(=O)c2ccc(N)cc2)nc1`, the activation is reported as 2.51% and 10.3%. Compound `CCCCCCCCCCCCCCCCCCNC(=O)OC1CCN(C(=O)OC[C@H](COC(=O)N(Cc2cccc[n+]2CC)C(=O)c2ccccc2OC)OC)CC1` has an activation of 1.67%. `CCc1c(C)nc2c(-c3cnn(-c4cc(CO)ccn4)c3)c[nH]n2c1=O` gave an activation of 5.67%. `CCC(=C(CC)c1ccc(O)cc1)c1ccc(O)cc1` was tested, and the activation was -17%. `Nc1ncnc2c1ncn2Cc1c(F)cccc1Cl` gave an activation of -17.6%. In the case of `CCCC(CCC)(C(=O)OCC)C(=O)OCC`, the activation is reported as -3.95%. `CC(O)Cn1cnc2c1c(=O)n(C)c(=O)n2C` (stereo not given) was tested, and the activation was 26.6%. `CN1CCC[C@@H]1CCO[C@](C)(c1ccccc1)c1ccc(Cl)cc1` gave an activation of 26.6%. Work on `OC[C@@H](O)[C@@H](O[C@@H]1O[C@H](CO)[C@H](O)[C@H](O)[C@H]1O)[C@H](O)[C@@H](O)CO` yielded an activation of -8.37%. In the case of `CN1Cc2cc(C(=O)N3CCC(C4CCNCC4)CC3)ccc2NC(CC(=O)O)C1=O` (stereo not given), the activation is reported as -16.7%. In the case of `CCN(CC)c1ccc(C(=C2C=CC(=[N+](CC)CC)C=C2)c2cc(S(=O)(=O)O)ccc2S(=O)(=O)[O-])cc1`, the activation is reported as -8.47%. In the case of `CC(C)C(=O)Nc1cccc(C(F)(F)F)c1`, the activation is reported as -15.3%. With `Cc1cn([C@@H]2O[C@H](CO)[C@@H](O)[C@H]2F)c(=O)[nH]c1=O` the activation was 5.67%. `CC(C(=O)O)c1ccc(C(=O)c2cccs2)cc1` (stereo not given) gave an activation of 9.21%. With `NC(=O)CC[C@@H](N)C(=O)O` the activation was 1.69%. For `C[C@H](N)[C@H](O)c1cccc(O)c1`, the activation was -7.53%. `CCOC1OC(=O)C[C@H]1NC(=O)[C@@H]1CCCN1C(=O)[C@@H](NC(=O)c1ccc(N)c(Cl)c1)C(C)(C)C` (stereo not given in full) showed an activation of 110%. With `Cn1cc(C=C2C(=O)Nc3cccnc32)c2ccccc21` the Potency was 24.3 µM (active). `C[C@H]1O[C@@H](n2cc(F)c(=O)[nH]c2=O)[C@H](O)[C@H]1O` was tested, and the activation was 0.294%. `O=C(O)CCC(=O)Nc1ccc(S(=O)(=O)Nc2nccs2)cc1` gave an activation of -3.95%. For `O=C(O)c1ccccc1Nc1cccc(C(F)(F)F)c1`, the activation was -19.8%. For `Cc1ncc(CO)c(CN)c1O`, the activation was 16.4%. Compound `CC(C)CCCC(C)NCCC(C)C` (stereo not given) has an activation of -13.4%. In the case of `CC[C@]1(O)C[C@H]2CN(CCC3=c4ccccc4=N[C]3[C@@](C(=O)OC)(c3cc4c(cc3OC)N(C)[C@H]3[C@@](O)(C(N)=O)[C@H](O)[C@]5(CC)C=CCN6CC[C@]43[C@@H]65)C2)C1`, the activation is reported as 31.2%. With `Cc1ccccc1N1CCN(CCc2nnc3n2CCCC3)CC1` the activation was -10.7%. In the case of `CCOC(=O)c1c(N)sc2c1CCN(Cc1ccccc1)C2`, the Potency is reported as 15.5 µM (active). With `Cc1[nH]cnc1-c1ccc(Cl)cc1` the activation was 15.3%. Work on `NS(=O)(=O)Cc1noc2ccccc12` yielded an activation of 10.9%. Compound `CC1(C)[C@@H](OC(=O)CCC(=O)O)CC[C@]2(C)[C@H]3C(=O)C=C4[C@@H]5C[C@@](C)(C(=O)O)CC[C@]5(C)CC[C@@]4(C)[C@]3(C)CC[C@@H]12` has an activation of 0.565%. For `CN1CCN(C2=Nc3ccccc3Sc3ccc(Cl)cc32)CC1`, the activation was 15.3%. `Cc1ccc2nc(NC(=O)CSc3nc4c(c(=O)n3C)SC(C)C4)sc2c1` (stereo not given) gave an activation of 21.2%. `COc1cc(C)c(C=CC(C)=CC=CC(C)=CC(=O)O)c(C)c1C` was tested, and the activation was 21.4%. With `Cc1ccc(S(=O)(=O)NC(=O)NC2CCCC2)cc1` the activation was 23.2%. With `CO[C@H]1/C=C\O[C@@]2(C)Oc3c(C)c(O)c4c(O)c(c5c(nc6cc(C)ccn65)c4c3C2=O)NC(=O)/C(C)=C\C=C/[C@H](C)[C@H](O)[C@@H](C)[C@@H](O)[C@@H](C)[C@H](OC(C)=O)[C@@H]1C` the activation was -1.91%.

From PubChem BioAssay (NCATS)
Potency is the fitted concentration of half-maximal effect.
